Test results published in PubChem BioAssay (EPA / NIEHS).
The source made the active and inactive calls. Rule for the calls: active = hit-call score of the fitted dose curve at least 0.9, where 1 is the maximum; inactive = score below 0.9.

Assay: ATG_TAL_CIS: Attagene CIS-FACTORIAL HepG2 Assay for human TAL Basal Promoter (AID 2282966)
Details: HepG2 Attagene cis-factorial TAL promoter reporter; actives raise or lower the signal
Experimental: ATG_CIS is a cell-based, multiplexed-readout assay that uses HepG2, a human liver cell line, with measurements taken at 24 hours after chemical dosing in a 24-well plate.ATG_TAL_CIS is one of 52 assay component(s) measured or calculated from the ATG_CIS assay. It is designed to make measurements of mRNA induction, a form of inducible reporter, as detected with fluorescence intensity signals by Reverse transcription polymerase chain reaction (RT-PCR) and Capillary electrophoresis technology.Data from the assay component ATG_TAL_CIS was analyzed into 1 assay endpoint. This assay endpoint, ATG_TAL_CIS, was analyzed with bidirectional fitting relative to DMSO as the negative control and baseline of activity. Using a type of inducible reporter, measures of mRNA for gain or loss-of-signal activity can be used to understand the background control at the transcription factor-level as they relate to the gene . Furthermore, this assay endpoint can be referred to as a secondary readout, because this assay has produced multiple assay endpoints where this one serves a background control function. To generalize the intended target to other relatable targets, this assay endpoint is annotated to the background measurement intended target family, where the subfamily is internal marker.
Human liver HepG2 cells are transiently transfected with multiple reporter transcription units (MRTUs) in 6-well plates using FuGene 6 reagent (Roche; 3 ml FuGene/1 mg DNA). The MRTU constructs are regulated by a cis-regulating element (promoter). […] A major difference between the CIS and TRANS system is that in CIS activities of endogenous TFs are measured, whereas the TRANS assay evaluates changes in activities of exogenous, chimeric NR-Gal4 proteins. […] At the end of 24 hour incubation, total RNA was isolated using TriZol reagent (Invitrogen). The isolated RNA is then reverse-transcribed using oligo(dT) primer and Mo-MLV reverse transcriptase (Invitrogen) with DNAse I (Ambion) treatment for 30 min. The one-tenth of the produced cDNA was amplified by PCR using Taq DNA polymerase (Invitrogen) and two reporter sequence-specific primers. The PCR products were fluorescently labeled by primer extension with 6-arboxyfluorescein (6-FAM) 5'-labeled reporter sequence-specific primer (2 min at 95 C, 20 s at 68 C and 10 min at 72 C) and these products were digested with 5U of HpaI (New England Biolabs) for 2h at 37 C. The fragments were purified using Qiaquick PCR columns (Qiagen), analyzed on an ABI 3130xL genetic analyzer (Applied Biosystems) with peak positions identified by using a set of X-rhodamine (ROX)-labeled MapMarker1000 molecular weight standards (BioVentures). The raw capillary electrophoresis data was processed using Attagraph software (Attagene).
For `CC1(C)NC(=O)NC1=O`, the outcome was “inactive”.
In the case of `O=[N+]([O-])C(CO)(CO)CO`, the outcome is reported as “inactive”.
In the case of `CC(=O)C(C)=CC1C(C)=CCCC1(C)C` (stereo not given), the outcome is reported as “inactive”.
For `Cc1ccc(C(C)C)c(O)c1`, the outcome was “inactive”.
With `CCCCCCCCCCCCCO` the outcome was “inactive”.
For `C=CCc1ccc(O)c(OC)c1`, the outcome was “inactive”.
In the case of `CCCCC(CC)COC(=O)CC(C(=O)OCC(CC)CCCC)S(=O)(=O)O` (stereo not given), the outcome is reported as “inactive”.
In the case of `COc1cc(/C=C/C(=O)CC(=O)/C=C/c2ccc(O)c(OC)c2)ccc1O`, the outcome is reported as “inactive”.
In the case of `Cc1cc(NC(=O)C(=O)O)cc(C)c1Oc1ccc(O)c2c1CCC2`, the outcome is reported as “inactive”.
With `CC1=C(/C=C/C(C)=C/C=C/C(C)=C/CO)C(C)(C)CCC1` the outcome was “inactive”.
For `CCNc1cccc(C)c1`, the outcome was “inactive”.
For `CC=Cc1ccc(O)c(OC)c1`, the outcome was “inactive”.
For `Nc1ccc2c(c1)C(=O)c1ccccc1C2=O`, the outcome was “inactive”.
With `CCOC(=O)C(C)(C)Oc1ccc(Cl)cc1` the outcome was “inactive”.
For `Cc1ccc(C)c(O)c1C`, the outcome was “inactive”.
For `Cc1ccc(N(C)C)cc1`, the outcome was “inactive”.
With `Cc1nc(C)nc(N2C[C@@H](C)N(c3ccnc([C@@H](C)O)n3)[C@@H](C)C2)n1` the outcome was “inactive”.
In the case of `CCOC(=O)CCC(=O)OCC`, the outcome is reported as “inactive”.
In the case of `O=C(OCCCCCOC(=O)c1ccccc1)c1ccccc1`, the outcome is reported as “inactive”.
With `O=C(N[C@@H](Cc1ccccc1)[C@@H](O)C(=O)N1C[C@@H](O)[C@@H](O)C1)c1cc2cc(Cl)ccc2[nH]1` the outcome was “inactive”.
With `C1CCC(SSC2CCCCC2)CC1` the outcome was “inactive”.
With `Cc1ccc2ncccc2c1` the outcome was “inactive”.
For `FC(F)(F)C(F)(F)C(F)(F)C(F)(F)C(F)(F)C(F)(F)CCI`, the outcome was “inactive”.
With `CC(C)(C)c1cc(O)c(C(C)(C)C)cc1O` the outcome was “inactive”.
In the case of `Nc1nc(N)c2nc(CNc3ccc(C(=O)N[C@@H](CCC(=O)O)C(=O)O)cc3)cnc2n1`, the outcome is reported as “inactive”.
With `Cc1oc(-c2ccccc2)nc1CCOc1cccc2c1ccn2CCC(=O)O` the outcome was “inactive”.
For `CC(=O)OC/C=C(\C)CCC=C(C)C`, the outcome was “inactive”.
For `CC(CO)OC(C)CO` (stereo not given) (tested in a mixture with another compound), the outcome was “inactive”.
With `CCCCN(CCCC)CCCC` the outcome was “inactive”.
For `Cc1c(C(=O)O)c(O)cc2c1C(=O)c1c(O)c([C@@H]3O[C@H](CO)[C@@H](O)[C@H](O)[C@H]3O)c(O)c(O)c1C2=O`, the outcome was “inactive”.
With `CCCCCCCCCCCCCCCC` the outcome was “inactive”.
With `COc1ccc(S(=O)(=O)N2C(=O)[C@@](c3ccccc3OC)(N3C[C@H](O)C[C@H]3C(=O)N(C)C)c3cc(Cl)ccc32)c(OC)c1` the AC50 was 177 µM (active).
For `CC1(C)CC(N=C=O)CC(C)(CN=C=O)C1` (stereo not given), the outcome was “inactive”.
With `C[Si]1(C)O[Si](C)(C)O[Si](C)(C)O[Si](C)(C)O1` the outcome was “inactive”.
For `CCOc1ccc2c(c1)C(C)=CC(C)(C)N2`, the outcome was “inactive”.
For `CCCCCCCCCCCCCCCCCC(=O)O`, the outcome was “inactive”.
In the case of `O=c1[nH]cc(F)c(=O)[nH]1`, the outcome is reported as “inactive”.
For `COC(=O)c1ccc(O)cc1`, the outcome was “inactive”.
In the case of `CCCCCCC(=O)OCC`, the outcome is reported as “inactive”.
For `Cc1ccccc1Cl`, the outcome was “inactive”.
